Pf Dd2 inh: inhibitors of Plasmodium falciparum Dd2 growth; P. falciparum Dd2 growth, SYBR Green, 72 h; AID 1347417; Potency, µM (titrated, usually from 28.9 µM), for inactives: top-dose activity, negative = inhibition, usual class: inhibitors; actives 4.3% (n = 120,000); active means well fitted inhibition curve with a large enough effect;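 further: plate controls were DMSO vehicle for no effect and reference drug for full effect; nearly all actives have a fitted effect of over 65% in size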
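Readout: SYBR Green fluorescence, 485 nm excitation, 535 nm emission, after ~16 h lysis at 37C. Before that, Dd2-infected red cells (2.5% hematocrit) grew 72 h with compound, 29 uM top final concentration.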
* = called active by the depositor; i = inactive; [ ] = another dose, or the depositor's remark. Many of the other results were omitted from the sample, so hits are more common in it than they were. Potency means the concentration at half of the fitted maximal effect.

SMILES | Pf Dd2 inh
CS(=O)(=O)N1CCC(C2CCN(C(=O)C3CC=CCC3)C2)CC1 (stereo not drawn) | 25.6%
O=C(c1ccc(-n2cnnn2)cc1O)N1CCCC(CCc2ccc(F)cc2)C1 (stereo not drawn) | 12.6µM*
CCn1ccc(C(=O)N2CCC(C(=O)N3CCCCCCNC(=O)CC3)CC2)n1 | 24.2%
COc1ccc(C(=O)NC2CCN(c3cc(C(F)(F)F)nc(C)n3)CC2)cc1 | 14.1µM*
CN1CCN(c2nc3c(S(=O)(=O)c4ccc(Cl)cc4)nnn3c3ccsc23)CC1 | 10µM*
CCCOc1ccc(C2C(=O)N(C3CCCCC3)CC(=O)N2C2CCCCC2)cc1OC (stereo not drawn) | 24.4%
COC[C@@H]1CNC[C@H]1c1nc(C2CC2)no1 | -5.3%
CN(Cc1ccsc1)C1CCOc2ccccc21 (stereo not drawn) | -17.1%[44.1 µM]
Cc1ccc(OCCC2CCN(C(=O)c3ccc(C)nc3)C2)cc1 (stereo not drawn) | i
CCOc1ccccc1NC(=O)c1c(NC(=O)Cc2ccccc2)sc2c1CCCC2 | 24.7%
O=C1CC(c2ccccc2)N(C(=O)CNS(=O)(=O)c2ccc3c(c2)OCCO3)CCCCCN1 (stereo not drawn) | i
CNc1nc(C(=O)N2C[C@@H](C(=O)O)[C@H](c3ccc4c(c3)OCO4)C2)cs1 | 34.4%
CC(C)CCN1CCCC2(C1)C(=NC1CCCC1)NC(=O)N2c1cc(F)cc(F)c1 (stereo not drawn) | 10µM*
CCN(CC)Cc1nc(C2(O)CCN(C)CC2)cs1 | 3.3%[44.1 µM]
Cc1ccc(CCNC(=O)c2ccc3c(c2)N(Cc2cccc(C)c2)C(=O)c2ccccc2S3(=O)=O)cc1 | -2.4%
CN1CCC(N(C(=O)NCCc2ccccc2)C2CCOCC2)CC1 | -17.8%
CC1=NOC2(CCN(C(=O)c3ccc4c(c3)OCO4)C2)C1 (stereo not drawn) | -10.5%[44.1 µM]
Cc1cccc(C(=O)N2CCc3cc(CNC(=O)CSc4ccccc4)ccc32)c1 | i
CS(=O)(=O)N1CCN2C(=O)N(C3CCCCC3)C[C@H]2C1 | 14.7%[44.1 µM]
CN(C)C1(CNC(=O)c2ccc(OC3CCN(C(=O)C4CC4)CC3)cc2)CCCCC1 | -16.6%
CC(=O)N1CCC(NC[C@H]2COCc3nc4cc(C)ccc4n32)CC1 | 17.6%[44.1 µM]
O=C1NC(C(=O)N2CCc3ccccc3C2)Cn2cccc21 (stereo not drawn) | -21.2%
CN1CCNc2cc(Nc3ccncc3)ncc2C1 | 51.9%[44.1 µM]
Cc1cc(C(=O)N2CCN(c3ccc(F)cc3)CC2)c2c(C)nn(-c3cccc(Cl)c3C)c2n1 | 25.1%
COc1c(C)cccc1C(=O)NCC1CCN(c2cnn(C)c(=O)c2)C1 (stereo not drawn) | -11.2%
SMILES | Pf Dd2 inh
CN(C)c1ccc(CN[C@H]2C[C@H]3C(=O)NC[C@@H](CCC(=O)N4CCC(O)CC4)N3C2)cc1 | 33.0%
CCc1ccc(CNC(=O)c2nnn3cc(C)[nH]c(=O)c23)cc1 | 7.94µM*
Cc1[nH]cnc1-c1nccn1-c1ccc(NC(=O)CN2CCOCC2)cc1 | -12.0%
CCN(C(=O)Cn1cnc2onc(-c3ccc(F)cc3)c2c1=O)c1ccc(OC)cc1 | 11.2µM*
O=C(C1CC1)N1CCC(c2nc(C3CCOCC3)no2)C1 (stereo not drawn) | 25.9%
CC(C)N(C(=O)Cn1cc(S(=O)(=O)Cc2ccc(Cl)cc2)c2ccccc21)C(C)C | i[5.79 µM]
COCCNC(=O)c1ccc(OC2CCN(Cc3ccc(C)s3)CC2)c(Cl)c1 | 6.31µM*
COCCN1C(=O)c2ccccc2C(C(=O)Nc2cc(C)ccn2)C12CCCCC2 (stereo not drawn) | 12.6µM*
Cc1cccc(Cl)c1NC(=O)N1CCC2(CCCN(C(C)C)C2=O)C1 (stereo not drawn) | -4.8%
Cc1ccccc1NC(=O)Cn1c(-c2cccc(Cl)c2)nc(C)c(CCO)c1=O | i
COc1ccc(S(=O)(=O)c2cn(C)c3ccc(C)cc3c2=O)cc1 | 21.3%
CC(C)c1noc(-c2cn(C3CCCN(C(=O)c4ccc(F)cc4Cl)C3)nn2)n1 (stereo not drawn) | i
O=C1C(c2ccc(F)cc2)N(Cc2ccccc2Cl)C(=O)CN1C1CCCCC1 (stereo not drawn) | -14.3%
CC(=O)N1CCC([C@@H]2CN(C(=O)CCCc3ccccc3)C[C@H]2CO)CC1 | 2.7%
Cc1cn2nc(C(=O)N3CCC(NC(=O)c4cccc(N(C)C)c4)CC3)cc2c(=O)[nH]1 | i
Cc1c(C(=O)OC2CCCCCC2)[nH]c2c1C(=O)CC(c1ccccc1Cl)C2 (stereo not drawn) | 10µM*
COCCOC1CCN(S(=O)(=O)Cc2ccccc2F)CC1 | 12.5%
CC(C)CC(=O)Nc1c(C(=O)N2CCN(c3ccccc3F)CC2)oc2ccccc12 | 7.08µM*
c1cc(-c2cc(-c3ccc(N4CCOCC4)nc3)cn3cncc23)ccn1 | i
COc1ccccc1CNC(=O)c1ccc(Cn2ccn3nc4c(c3c2=O)CCCC4)cc1 | -2.0%
CC1=C(C(N)=O)C(c2ccc(F)cc2)n2nc(-c3ccccc3Cl)nc2N1 (stereo not drawn) | 2.9%
CCOc1ccccc1NC(=O)Cn1cccc1-c1nc(-c2ccc(F)cc2)no1 | 10µM*
O=C(/C=C/c1cn(CC(O)CN2CCCCCC2)c2ccccc12)c1ccc(Br)cc1 (stereo not drawn) | 10µM*
O=C(Cn1nc2n(c1=O)CCCCC2)Nc1ccc2c(c1)OCO2 | 29.5%
COc1ccc(-c2cc(N3CCCC(NC(=O)c4cnccn4)C3)n[nH]2)cc1 (stereo not drawn) | -5.6%
SMILES | Pf Dd2 inh
O=C1NCCCCCCN(S(=O)(=O)c2cccc(F)c2)[C@H]2CCCC[C@@H]12 | -14.8%
O=C(NC1CCCc2c1[nH]c1ccccc21)c1ccccn1 (stereo not drawn) | -20.4%
CCOc1ccccc1NC(=O)N1CCCC(c2nc(-c3cnccn3)no2)CCNC(=O)CC1 (stereo not drawn) | -21.7%
CCOc1ccc(-c2nnc(CCC(=O)NCCc3ccccc3)c(=O)[nH]2)cc1 | -18.2%
COc1ccc(/C=C/C(=O)Nc2ccc3nc(N4CCCCC4)cc(C)c3c2)cc1OC | 3.98µM*
CN(Cc1ccccc1)C(=O)c1ccc2c(c1)[nH]c(=O)n2C1CCC(O)CC1 (stereo not drawn) | -11.1%
COCCOC1CCOC2(CCN(C(=O)Cc3ccsc3)CC2)C1 (stereo not drawn) | i
CC(C)c1ccc(CN2CC(CNC(=O)c3cnn(C)c3)C3(C2)CN(c2ccccc2)C3)cc1 (stereo not drawn) | i
CCCCN1CCN(c2nc(-c3ccccc3)nc3c2CCNC3)CC1=O | 11.2µM*
CC(=O)N1CCc2c(sc3c2c(=O)n(-c2cccc(Cl)c2)c(=O)n3Cc2ccc(F)cc2Cl)C1 | 11.2µM*
CCOc1ccccc1C(=O)N1CC[C@@H]2CN(S(C)(=O)=O)[C@@H]2C1 | i
CCCN(CC1CCOC1)S(=O)(=O)c1ccc(OC)cc1 (stereo not drawn) | i[5.79 µM]
O=C(c1ccc(F)c(F)c1)N1CCC2(CC1)N=C(c1ccc(Cl)cc1)NO2 | i
CC(C)CC(=O)N1CCCCCNC(=O)CC1c1ccccc1 (stereo not drawn) | -13.9%
Cc1ccccc1N1Cc2c(NCc3ccccn3)ncnc2N(C)CC1=O | -11.1%
O=C(NCc1ccccn1)c1csc(N2CCN(c3ccccc3)CC2)n1 | i
Cc1noc(C)c1-c1ccc(S(=O)(=O)N[C@@H]2[C@@H](N)[C@H]3CCO[C@H]32)s1 | i
COCCN[C@H]1[C@@H]2OC[C@@H](O2)[C@@H](NCc2ccccn2)[C@@H]1O | -6.3%[44.1 µM]
O=C(CC(c1cccc2c1OCO2)c1c[nH]c2ccccc12)NCc1ccccc1 (stereo not drawn) | i
